The values that follow come from PubChem BioAssay AID434973 (Sanford-Burnham Center for Chemical Genomics, 2010).

Screen size: about 330,000 compounds; about 4,900 (1.5%) were called active. This excerpt belongs to a sample that is enriched for actives. Unmarked numbers belong to inactive results.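 Rule for the calls: active = inhibition above about 50% at the single test dose (limit read from the data); inactive = the rest.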 Non-standard residues stand in square brackets, D forms with d. Residues, ends and D or L forms follow the SMILES beside them. ξ: configuration not given here. *: point of attachment. Cbz = O=C(OCc1ccccc1)*; ξL = CC(C)CC(N)C(=O)O; ξP = O=C(O)C1CCCN1

For this assay, the target named is Sentrin-specific protease 7 (Homo sapiens) (UniProt Q9BQF6). Nature of the assay: blockers of human SENP7 peptidase activity – biochemical, luminescence, uHTS, primary screen (AID 434973).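 Note: plate controls were DMSO with enzyme for no effect and no enzyme buffer wells for full effect.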 The following applies: recombinant SENP7, Z-RLRGG-aminoluciferin luminescence, 40 min; at 5 µM; hits give high values.
As to `Cc1cc(C)n2nc(C(=O)Oc3ccc4c(c3)OCO4)nc2n1`, the inhibition was 4.97%.

With `O=C(Nc1ccccc1-c1nc2ccccc2[nH]c1=O)c1cccs1`, the inhibition is -0.595%.

Take `CCC(C)C(N=C1NS(=O)(=O)c2ccccc21)C(=O)N1CCC(C)CC1` (stereo unspecified): the inhibition was 2.08%.

Regarding `Cc1ccc(S(=O)(=O)N2CCN(C(=O)c3ccc(-n4cncn4)c([N+](=O)[O-])c3)CC2)cc1`, the inhibition is 0.142%.

Turning to `O=C(/C=C/c1ccc2c(c1)OCO2)NCc1ccc(F)cc1`, the inhibition is -2.53%.

`Cn1ncc(N2CCN(S(=O)(=O)c3ccc(Br)cc3)CC2)c(Cl)c1=O`: the inhibition is -5.83%.

With `COc1ccc(-c2cn3ccc(C)cc3n2)cc1`, the inhibition was 98.1% (active).

`Cc1ccsc1C(=O)N/N=C/c1ccc([N+](=O)[O-])cc1`: the inhibition was 80.9% (active).

Turning to `CCN(CC(=O)Nc1ccc(NC(C)=O)cc1)C(=O)CSC(=S)N1CCCC1`, the inhibition is -7.39%.

With `CN(C(=O)Nc1ccc(Cl)cc1)n1cnc2ccccc2c1=O`, the inhibition is -9.71%.

For `OCCC1CN(Cc2cccc(O)c2)CCN1CCc1ccccc1` (stereo unspecified), the inhibition is -3.9%.

Regarding `Cc1nc(-c2ccc([N+](=O)[O-])cc2)c(-c2ccccc2)o1`, the inhibition is -7.84%.

Turning to `CCN(CC)S(=O)(=O)c1ccc(N(C)Cc2ccc(C(F)(F)F)cc2)nc1`, the inhibition is -1.06%.

Regarding `CCOC(=O)c1cc2cc3ccccc3cc2oc1=O`, the inhibition was 7.03%.

Consider `COC(=O)Cc1ccc(OC(=O)C2CCN(S(=O)(=O)c3ccc(OC)c(OC)c3)CC2)cc1`, for which the inhibition is -4.03%.

Consider `CCCC(=O)N(CCN1CCOCC1)c1nc2ccc(OCC)cc2s1`, for which the inhibition is 28.1%.

For `CC12CN(Cc3ccccc3)CC(C)(CN(Cc3ccccc3)C1)C2=NO`, the inhibition is -9.93%.

For the molecule `O=C(c1ccc(CSc2ccccc2)cc1)N1CCCCCC1`, the inhibition is 72.6% (active).

For the molecule `Cc1cc2oc(=O)cc(CN(C)Cc3ccc(OC(F)F)cc3)c2cc1Cl`, the inhibition was 5.95%.

Take `COCCNc1cc(-c2ccccc2)nc2cc(-c3cccc(F)c3)nn12`: the inhibition is -7.71%.

With `N#C/C=C/N1CCN(Cc2ccc3c(c2)OCO3)CC1`, the inhibition is -6.74%.

Consider `O=C(NCc1cccnc1)c1cccnc1Sc1ccc(Cl)cc1`, for which the inhibition is 2.66%.

On to `COc1ccccc1C(=O)NNC(=O)c1ccc(NC(=O)c2ccccc2)cc1`, for which the inhibition was 11.6%.

For the molecule `O=C(/C=C/NCc1ccc(F)cc1)c1ccccc1`, the inhibition is 7.34%.

`COc1ccccc1OCC(=O)O/N=C(\N)c1ccccn1`: the inhibition is 7.18%.

Regarding `COc1ccc2oc(-c3cccc(NC(=O)CSc4ccc(Cl)cc4)c3)nc2c1`, the inhibition was -4.24%.

Take `COc1ccc(-c2sc3ccccc3c2-c2ccc(OCCN3CCOCC3)cc2)cc1`: the inhibition was -12.1%.

For the molecule `COc1ccc(C2c3c(C)nn(-c4ccccc4)c3NC(=O)N2c2ccccc2)cc1` (stereo unspecified), the inhibition is 3.05%.

Consider `CC(C)Oc1ccc(Oc2ccc(C(F)(F)F)cn2)cc1`, for which the inhibition was -3.04%.

For the molecule `CC1CCCC(NC(=O)c2cc(-c3ccncc3)nc3ccccc23)C1C` (stereo unspecified), the inhibition is -16.1%.

Regarding `Cc1cc(=O)oc2c(C)c(OCC(=O)NCCc3ccc(S(N)(=O)=O)cc3)ccc12`, the inhibition is 7.75%.

Turning to `Cc1cc(N/C=C\C(=O)c2ccc(Cl)c(Cl)c2)no1`, the inhibition is 10.2%.

As to `O=c1oc2cc(O)ccc2cc1-c1ccc(F)cc1`, the inhibition is 100% (active).

Regarding `COc1ccc(N2CCN(C(=O)c3ccc4c(Cl)c5c(nc4c3)CCCC5)CC2)cc1`, the inhibition was -4.91%.

Take `O=C(CCn1ccc([N+](=O)[O-])n1)Nc1nccs1`: the inhibition is 0.106%.

Turning to `Cc1ccc(NC(=O)c2cc(-c3ccccc3O)n[nH]2)cc1C`, the inhibition was -11.8%.

With `CN1C(=O)/C(=C\c2cc(Br)cs2)c2ccccc21`, the inhibition was 80.9% (active).

With `Cc1ccnc(N2C(=O)c3ccc([N+](=O)[O-])cc3C2=O)c1`, the inhibition was -0.103%.

Turning to `O=C(N/N=C/c1ccc(Cl)c(Cl)c1)c1ccc2nc[nH]c2c1`, the inhibition is -0.0621%.

`Cc1ccc(CNC(=O)C2CCCN2C(=O)NCc2ccccc2)cc1` (stereo unspecified): the inhibition is -3.49%.

For `NC1=NN(c2cccc(C(=O)O)c2)C(=O)C1`, the inhibition is 5.47%.

Regarding `COc1ccccc1OCc1ccc(C(=O)NC(C)c2ccccc2)o1` (stereo unspecified), the inhibition was -1.75%.

For the molecule `Cc1cccc(-n2c(C)cc(/C=N\NC(=O)c3cccs3)c2C)c1`, the inhibition is -3.16%.

Take `O=C(Nc1ccc(Cl)cc1)c1ccsn1`: the inhibition was 51% (active).

With `CCCn1c(N)c(C(=O)CSc2nnc(-c3cccnc3)n2-c2ccc(C)cc2C)c(=O)[nH]c1=O`, the inhibition was 2.06%.

For the molecule `Cc1cc(C)nc(SCc2cn3c(C)cc(C)nc3n2)n1`, the inhibition is 3.49%.

For the molecule `COC(=O)c1ccc(S(=O)(=O)N(CCO)Cc2ccccc2)n1C`, the inhibition is 1.52%.

As to `O=c1c2ccccc2ncn1/N=C/c1ccccc1`, the inhibition was 88.5% (active).

In the case of `CCOc1ccc(NC(=O)N2CC=C(n3c(=O)[nH]c4ccccc43)CC2)cc1`, the inhibition is 4%.

Regarding `CCc1noc(C)c1C(=O)N1CCN(S(=O)(=O)c2cccc(C(F)(F)F)c2)CC1`, the inhibition is 0.961%.

As to `Cc1ccc(NC(=O)CN(C)CC(=O)Nc2cccc(F)c2)cc1[N+](=O)[O-]`, the inhibition is -3.97%.

As to `CS(=O)(=O)N1CCCC(C(=O)N2CCOCC2)C1` (stereo unspecified), the inhibition was -2.39%.

In the case of `FC(F)(F)c1ccnc(Oc2ccc(C3=NCCS3)cc2)c1`, the inhibition was 67.2% (active).

Turning to `CC(C)(C)n1nc2c(c1NC(=O)c1cc3ccccc3o1)CSC2`, the inhibition was 6.18%.

Turning to `COC(=O)CN1C(=O)[C@H]2[C@@H](/C=C/c3ccccc3)N3C(=O)CN(CC4CC4)C(=O)[C@@]3(Cc3ccccc3)[C@H]2C1=O`, the inhibition is -16.2%.

Regarding `O=C(Nc1nnc(C2CC2)s1)c1cc(Cl)sc1Cl`, the inhibition is 5.7%.

Turning to `Brc1ccc(-c2nnc(-c3ccccc3)o2)o1`, the inhibition is 57.6% (active).

As for `C1=C(CCNc2ncnc3c2cnn3-c2ccccc2)CCCC1`, the inhibition is 56.6% (active).

On to `CCCc1ccc(OCCNC(=O)c2ccccc2Br)cc1`, for which the inhibition is -1.05%.

As for `CC(C)C(=O)Nc1ccc(C(=O)NNC(=O)c2cccs2)cc1`, the inhibition was -0.683%.

For `Cc1ccc(-c2nc3ccccc3[nH]2)cc1N`, the inhibition was 94.4% (active).

`O=c1[nH]c(/C=C\c2cccc(C(F)(F)F)c2)nc(O)c1[N+](=O)[O-]`: the inhibition was 11.2%.

`O=S(=O)(Nc1ccc2nc(N3CCOCC3)sc2c1)c1ccccc1`: the inhibition was -7.76%.

On to `COc1ccc([N+](=O)[O-])cc1NC(=O)c1ccc(N(Cc2ccccc2C)S(C)(=O)=O)cc1`, for which the inhibition was 2.86%.

For `CCOC(=O)CSc1nnc(NC(=O)C2CC(=O)N(c3ccc(F)cc3)C2)s1` (stereo unspecified), the inhibition is -6.57%.

For `CN1CCN(S(=O)(=O)c2ccc(Nc3ccc(F)cc3)nc2)CC1`, the inhibition is -1.19%.

Turning to `COc1cccc(C(=O)c2cc3ccc(O)cc3oc2=O)c1`, the inhibition is 100% (active).

Regarding `N#Cc1ccc(OCc2nnc(-c3ccc([N+](=O)[O-])cc3)o2)cc1`, the inhibition was -0.787%.

Regarding `CCN1CCN(C(C(=O)NC2CCCC2)c2cc3c(cc2[N+](=O)[O-])OCO3)CC1` (stereo unspecified), the inhibition was -3.92%.

Consider `c1ccc(-n2nc3ccccc3n2)cc1`, for which the inhibition is 1.86%.

As for `CCSc1nc2c(c(=O)[nH]1)C(c1cccnc1)C(C(=O)OC(C)C)=C(C)N2` (stereo unspecified), the inhibition is 11%.

On to `COc1cc(S(=O)(=O)N2CCN=C2c2ccccc2)ccc1Cl`, for which the inhibition is -10%.

As for `Cc1nc(NC(=O)c2ccc3c(c2)OCCO3)ccc1Br`, the inhibition is 87.2% (active).

Turning to `O=C1CC(Cc2ccccc2)C(=O)N1c1ccc(Cl)cn1` (stereo unspecified), the inhibition was -5.29%.

On to `Cc1ccccc1C(=O)NC(=S)Nc1ccc(N2CCN(C(=O)c3ccccc3)CC2)cc1`, for which the inhibition was -6.96%.

As for `C/C(=N\NC(=O)c1ccoc1C)c1ccccc1O`, the inhibition was 51.5% (active).

Consider `Cc1ccc(-n2ncc3c(Nc4cccc(C(=O)O)c4)ncnc32)cc1`, for which the inhibition is 92.6% (active).

As for `CCOC(=O)C(NC(=O)CC(C)C)(Nc1sc2c(c1C(N)=O)CCCC2)C(F)(F)F` (stereo unspecified), the inhibition is -5.57%.

Take `O=C(/C=C/c1ccco1)Nc1ccc(Oc2ccccc2)cc1`: the inhibition was 63.9% (active).

For `COc1ccc(C(CNCC(=O)Nc2ccccc2F)N(C)C)cc1` (stereo unspecified), the inhibition was 2.72%.

As for `COc1cccc(NC(=O)CN(C)C(=O)c2ccccc2CCc2ccccc2)c1`, the inhibition was -9.77%.

Consider `CCc1ccc(OCC(O)CN2CCN(CCO)CC2)cc1` (stereo unspecified), for which the inhibition is 7.06%.

For the molecule `O=C(NCc1cccc(Cl)c1)C1=CC=CN2CCS(=O)(=O)N=C12`, the inhibition was -0.294%.

For `O=C1CC2(CCCC2)C(=O)N1CN1CCN(S(=O)(=O)c2ccc(F)cc2F)CC1`, the inhibition was -8.48%.

For the molecule `O=C(NCc1cccnc1)C(=O)Nc1nc(-c2ccccc2)cs1`, the inhibition was 3.71%.

Regarding `O=c1[nH]c(/C=C/c2cccc(Br)c2)nc2ccccc12`, the inhibition was 65.8% (active).

Regarding `O=C(CSC(=S)N1CCOCC1)c1cc(Br)cc(Br)c1O`, the inhibition is 1.34%.

On to `O=C1/C(=C/c2cccs2)CCc2ccccc21`, for which the inhibition was 97.7% (active).

In the case of `CC(C)CC(NC(=O)C1CCCN1C(=O)[C@@H](C)NC(=O)OCc1ccccc1)C(=O)NCC(N)=O` (stereo partly specified) (Cbz-[dA][ξP][ξL]G-NH2), the inhibition is 8.74%.

For `CC(C)CCOc1ccc(C(=O)C[N+]2(C)CCOCC2)cc1`, the inhibition is 0.789%.

Regarding `CC(NCc1ccccc1OC1CCCC1)c1ccccc1` (stereo unspecified), the inhibition was 8.44%.

Take `Cc1ccc(CNC(=O)Cn2cnc3c(NCc4ccccc4)ncnc32)o1`: the inhibition is -4.15%.

Take `C(=N/Nc1cc(N2CCOCC2)nc(N2CCOCC2)n1)/c1ccccc1`: the inhibition was 31.9%.

On to `COc1ccc(C(=O)Nc2cccc(S(C)(=O)=O)c2)cc1`, for which the inhibition was 0.473%.

Take `COC(=O)C(C)N=Cc1ccccc1` (stereo unspecified): the inhibition was -4.82%.

As for `Cc1cccc(Nc2nc(-c3ccccc3)cs2)n1`, the inhibition is 92.9% (active).

The inhibition is the drop in the measured response relative to a control, in per cent.
